Bioassay records from PubChem BioAssay.
Hits are enriched below; roughly 19% of the tested compounds scored in any of these assays.
IL1B secr inh: qHTS for Inhibitors of Inflammasome Signaling: IL-1-beta AlphaLISA Primary Screen; activity change, % at 57.5 µM; AID 743279, 2014; 360,000 tested, 4.7% active; THP-1 LPS/ATP IL-1B secretion, AlphaLISA, 16 h; hits give low values; in the data active = activity change below about -50%; inconclusive = mostly about -30% to -49%
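THP-1 cells pretreated 1 hr with compounds (up to 57.5 uM final), then stimulated with LPS (250 ng/mL final) plus ATP (1.25 mM final); secreted IL-1B measured by AlphaLISA after 16 hr, decreased signal indicating inhibition.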
HT1080 IDH1KD tx: qHTS for induction of synthetic lethality in tumor cells producing 2HG: qHTS for the HT-1080-IDH1KD cell line; Potency, µM (series often up to 46.1 µM), for the others: top-dose activity, negative = toxicity, usual class: cytotoxic; HT-1080 IDH1 knockdown viability, ATP luminescence, 48 h; 360,000 tested, 2% active;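 note: potency is the fitted concentration of half-maximal effect; 0% = DMSO wells and -100% = cell-free medium wells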
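Assay cells: HT-1080 with IDH1 knockdown, 750 per well, RPMI/5% FBS. Exposure: 48 h at 37 °C following 2 h pre-incubation. Read: CellTiter-Glo luminescence; fitted concentration-response, curve class assigned.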
HT1080-NT tox: qHTS for induction of synthetic lethality in tumor cells producing 2HG: qHTS for the HT-1080-NT fibrosarcoma cell line; HT-1080-NT fibrosarcoma viability, CellTiter-Glo ATP luminescence, 48 h; Potency, µM (titrated, usually from 46.1 µM), without a hit: at the top dose activity, negative = less viability, actives largely listed as cytotoxic; 360,000 tested, 1.6% active; AID 686970, 2013;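 note: NT is the 2HG producing partner of a matched IDH1 knockdown line; potency is the fitted concentration of half-maximal effect; 0% = DMSO-treated cells and -100% = media-only wells without cells; nearly all actives have a fitted effect of over 55% in size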
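HT-1080-NT; 750 cells/well; 5% FBS RPMI; 48 h compound, 37 degrees C; CellTiter-Glo luminescence; curve fitting and curve-class assignment.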
TDP1 cell CPT: qHTS for Inhibitors of human tyrosyl-DNA phosphodiesterase 1 (TDP1): qHTS in cells in presence of CPT | chicken DT40 Tdp1-/-;hTDP1 cells + 20 nM CPT, ATP luminescence, 48 h | Potency, µM (highest dose often 46.2 µM), without a hit: at the highest dose activity change, negative = growth inhibition, hits mostly inhibitors | 420,000 tested, 12% active | AID 686979, 2013; note: potency is the fitted concentration of half-maximal effect; nearly all actives have a fitted effect of over 55% in size
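Cell growth measured by CellTiter-Glo luminescence after a minimum 48 h, 37 C compound exposure with 20 nM CPT in Tdp1-knockout DT40 cells stably expressing hTDP1, seeded 400/well; qHTS titration format.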
DT40 TDP1 no CPT: qHTS for Inhibitors of human tyrosyl-DNA phosphodiesterase 1 (TDP1): qHTS in cells in absence of CPT; 420,000 tested, 15% active; DT40 Tdp1-/- hTDP1 cells, no CPT, ATP luminescence, 48 h; Potency, µM (series often up to 46.2 µM), for inactives: top-dose activity change, negative = growth inhibition, usual class: inhibitors; note: potency is the fitted concentration of half-maximal effect; nearly all actives have a fitted effect of over 55% in size
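A cellular qHTS used chicken DT40 cells lacking endogenous Tdp1 but carrying stably transfected human TDP1. Compounds were applied without camptothecin, and cell growth kinetics were judged by ATP-dependent luminescence after ≥48 hr.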
ELG1 DNA repair: qHTS screen for small molecules that inhibit ELG1-dependent DNA repair in human embryonic kidney (HEK293T) cells expressing luciferase-tagged ELG1. HEK293T ELG1-luciferase reporter, luminescence, 16 h; DNA damage induced by 5-fluorouridine. Potency, µM (top dose mostly 46.1 µM), inactives show at the top dose activity change, negative = inhibition, actives largely listed as inhibitors. 330,000 tested, 2.3% active. AID 504467, 2011; note: potency is the fitted concentration of half-maximal effect; nearly all actives have a fitted effect of over 55% in size
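Step one: seed 2,000 cells per well. Step two: pin-transfer compound or DMSO alongside 5-fluorouridine. Step three: incubate 16 hr, 37 °C, 5% CO2. Step four: add ONE-Glo, wait 30 min, read luminescence.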
* hit, by the source's call; ? = inconclusive; . = not tested or not shown; ! = a repeat was not active. Unless noted, calls come from the whole dose curve; as a rule, active = well fitted curve in the direction sought with a large enough effect; inconclusive = small, poorly fitted or top-dose-only effect, or another doubt; inactive = no such curve, though single readings can be large; an effect the other way counts as inactive or inconclusive. Unless noted, % is set by controls: 0 for no effect and ±100 for the full control effect.

SMILES	IL1B secr inh	HT1080 IDH1KD tx	HT1080-NT tox	TDP1 cell CPT	DT40 TDP1 no CPT	ELG1 DNA repair
COC(=O)[C@]1(C)CC[C@@]2(C)CC[C@@]3(C)C4=CC=C5C(=CC(=O)C(O)=C5C)[C@@]4(C)CC[C@@]3(C)C2C1 (some centres not stated)	.	.	.	1.03µM*	0.731µM*	.
COC(=O)C1=C(c2ccc3ccccc3c2)C[C@@H]2CC[C@H]1N2C(=O)N1CCOCC1	14.4	-18.0%	-10.2%	?	5.8µM*	-11.8%
Oc1c(Br)c(Br)c(Br)c(Br)c1Br	12.7	?	25.9µM*	?	?	-0.9%
O=C(COc1ccc(Br)cc1)N1CCN(Cc2c[nH]c3ccccc23)CC1	?	-7.2%	-2.8%	1.3µM*	2.31µM*	?
CN1C2CCC1CC(OC(=O)c1cc(Cl)cc(Cl)c1)C2 (configuration not stated)	-24.0	?	?	14.6µM*	?	17.4%
O=C(c1ccccc1F)N1CCN(Cc2nc3sc4c(c3c(=O)[nH]2)CCCC4)CC1	-7.2	-13.2%	-8.3%	1.8%	-15.7%	16.4µM*
CCC(c1nnnn1C(C)(C)C)N1CCC2(CC1)C(=O)NCN2c1ccccc1 (configuration not stated)	28.2	14.9%	26.3%	-28.5%	?	.
COc1cc(OC)c(OC)cc1CNCCc1ccc2c(c1)OCO2	-9.7	-17.2%	-19.4%	?	?	-9.4%
O=C1NC(=O)C2(CCCc3ccc(N(CCCl)CCCl)cc32)N1 (configuration not stated)	-6.4	?	?	0.411µM*	0.184µM*	.
O=C(NC(=O)c1c(F)cccc1F)Nc1cc(Cl)c(F)c(Cl)c1F	-11.9	-1.7%	0.4%	-8.9%	?	?
CN1CCc2nc(SCc3cccc(Br)c3)c(C#N)cc2C1	-7.3	?	?	?	18.4µM*	-3.4%
O=C1NCN(c2ccccc2)C12CCN(C(c1cc3ccccc3o1)c1nnnn1C1CCCC1)CC2 (configuration not stated)	-65.2*	?	?	?	?	.
COc1ccc([N+](=O)[O-])cc1NC(=O)COC(=O)c1ccccc1C(=O)c1ccccc1	-51.8*	-1.1%	-4.7%	0.3%	?	-19.6%
CN1C(=O)N(C)C(=O)C2(Cc3c(ccc4ccccc34)N(C)C2)C1=O	19.2	-10.3%	-14.1%	?	?	1.2%
NC(N)=N/N=C/c1ccc(N2CCOCC2)cc1	49.8	-19.5%	?	4.61µM*	4.61µM*	-13.7%
CC(=O)c1cc(C#N)c(N2CCN(C)CC2)nc1C	1.8	13.8%	13.2%	15.2%	-7.1%	-1.9%
CC(C(=O)O)N(C(=O)c1ccccc1)c1ccc(F)c(Cl)c1 (configuration not stated)	37.2	-0.7%	-4.1%	14.5%	-9.9%	-0.5%
CCc1ccccc1Nc1nn2c(=O)c3ccc(C(=O)Nc4cc(C)cc(C)c4)cc3nc2s1	.	.	.	8.2µM*	8.2µM*	.
CCOP(=O)(OCC)c1cccc(P(=O)(c2ccccc2)c2ccccc2)c1O	54.6	-7.4%	?	-120.4%	?	-1.2%
COc1ccc(-n2ncc(C(=O)N3CCN(c4cc(C)ccc4C)CC3)c2C2CCN(C(=O)OC(C)(C)C)CC2)cc1	.	.	.	20.6µM*	14.6µM*	.
CCOC(=O)c1cnc(SCc2ccc(Cl)c(Cl)c2)nc1N1CC1	-14.4	9.2µM*	?	0.581µM*	0.82µM*	.
CCN(CC)C(=O)c1ccc(NC(=O)c2cccc(C(F)(F)F)c2)cc1	?	11.0%	2.4%	-14.5%	?	-4.3%
CN1C(=O)c2ccccc2Sc2ccc(NC(=O)c3ccc(C(F)(F)F)cc3)cc21	.	.	.	4.61µM*	2.91µM*	.
CN1C(=O)C(=Cc2ccc(OCCN(C)c3ccccn3)cc2)C(=O)N(C)C1=O	10.9	11.1%	?	-0.9%	9.4%	1.2%
COc1ccc(C=O)cc1	0.0	9.7%	?	16.7%	-12.6%	-1.6%
SMILES	IL1B secr inh	HT1080 IDH1KD tx	HT1080-NT tox	TDP1 cell CPT	DT40 TDP1 no CPT	ELG1 DNA repair
Cc1c(CCC(=O)N2CCCCC2)c(=O)oc2cc3occ(C(C)(C)C)c3cc12	.	.	.	11.6µM*	11.6µM*	.
Cc1c(O)ccc(C(=O)CN2CC(C)OC(C)C2)c1O (configuration not stated)	10.1	1.0%	-0.4%	-4.4%	-1.5%	?
CC(c1nc2ccccc2c(=O)[nH]1)N(C)CCOc1ccc(Cl)cc1 (configuration not stated)	4.9	5.7%	0.0%	20.6µM*	18.4µM*	?
CCN1/C(=C/C=C/C2=[N+](CC)c3ccccc3C2(C)C)C(C)(C)c2ccccc21	-104.6*	10.3µM*	9.2µM*	0.146µM*	0.13µM*	.
CO[C@H]1C=CCCC=CC(=O)O[C@H]([C@H](C)C(=O)CCCC2CC(=O)NC(=O)C2)C(C)=C[C@@H](C)[C@@H]1O	-6.1	-5.7%	-5.2%	16.4µM*	6.51µM*	.
O=C1CC(=O)N(c2ccccc2)C(=O)N1	0.0	5.6%	-1.6%	22.5%	0.5%	.
Cc1nc2ncnn2c(C)c1CCC(=O)N1CCC2(CC1)OCCO2	-2.9	4.9%	4.0%	-10.8%	17.5%	14.8%
Cc1ccc2c(c1)[C@H]1[C@H](CO2)[C@H](c2ccccc2)[C@]2(C)C(=O)N(CC3CCCO3)CC(=O)N12 (some centres not stated)	-9.8	8.5%	1.5%	3.4%	?	?
CCC(C)N1CCN(C(=O)COc2ccc3ccccc3c2)CC1 (configuration not stated)	-12.6	0.9%	4.8%	?	?	-1.6%
CN1CCN(c2ccc(F)cc2N)CC1	0.0	1.0%	8.0%	10.7%	1.2%	5.2%
CCc1ccc(C2=NN(CCC(=O)N3CCC4(CC3)OCCO4)C(=O)CC2)cc1	-1.9	-4.4%	-8.3%	1.5%	-23.5%	-7.4%
CC(C)(C)c1o[nH]c(=O)c1C[C@H](N)C(=O)O	.	.	.	5.5%	-4.7%	.
CC(C)OC(=O)c1c(N)n(Cc2ccco2)c2nc3ccccc3nc12	-18.9	1.3%	-2.2%	?	?	8.4%
c1ccc2c(c1)Sc1ccccc1N2CC1CN2CCC1CC2 (configuration not stated)	-24.2	-3.9%	-6.8%	2.66µM*!	6.68µM*	16.2%
